This passage reports Potency, activation and activity change, negative = inhibition results from PubChem BioAssay (NCATS).

The target in assay [1] is Rap guanine nucleotide exchange factor 3 (Homo sapiens) (UniProt O95398). Briefly: Confirmatory qHTS for antagonist of cAMP-regulated guanine nucleotide exchange factor 3 (EPAC1) (AID 1645880). Also: nearly all actives have a fitted effect of over 55% in size. Also: potency is read from the fitted curve at half-maximal effect.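 As to activity, negative = inhibition: plate controls were DMSO only for no effect and full effect of the ATA control for full effect.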 The conditions noted are these: EPAC1 Rap1B-BODIPY-GDP exchange, fluorescence; activity, negative = inhibition: at 115 µM (top of the series). A digest of the protocol:
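Nucleotide exchange uses 100 nM EPAC1, 250 nM RAP1B-BODIPY-GDP and 50 uM GDP, with compounds in a concentration-titration series. After 5 min at room temperature, fluorescence (480 nm ex/540 nm em) is read every 5 min for 30 min. Data are normalized to control ATA and DMSO.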

Assay [2] shares this target. Kind of assay: Confirmatory qHTS for agonist of cAMP-regulated guanine nucleotide exchange factor 3 (EPAC1) (AID 1645881). Also: nearly all actives have a fitted effect of over 75% in size. Also: potency is read from the fitted curve at half-maximal effect.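 As to activation: EPAC1 catalysed release of BODIPY-GDP from Rap1B seen as fluorescence loss; 100% = effect of cAMP agonist control.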 Background: In qHTS, concentration-response curves come from the screen itself.
Assay [3] deals with Rap guanine nucleotide exchange factor 4 (Homo sapiens) (UniProt Q8WZA2). Briefly: Confirmatory qHTS for agonist of cAMP-regulated guanine nucleotide exchange factor 4 (EPAC2) (AID 1645884).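 Also: nucleotide exchange releases bodipy-GDP from Rap1 and this lowers its fluorescence; % is scaled to controls: 0 for no effect and ±100 for the full control effect; nearly all actives have a fitted effect of over 65% in size.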
Rap guanine nucleotide exchange factor 4 (Homo sapiens), sequence (Q8WZA2 whole entry, looked up): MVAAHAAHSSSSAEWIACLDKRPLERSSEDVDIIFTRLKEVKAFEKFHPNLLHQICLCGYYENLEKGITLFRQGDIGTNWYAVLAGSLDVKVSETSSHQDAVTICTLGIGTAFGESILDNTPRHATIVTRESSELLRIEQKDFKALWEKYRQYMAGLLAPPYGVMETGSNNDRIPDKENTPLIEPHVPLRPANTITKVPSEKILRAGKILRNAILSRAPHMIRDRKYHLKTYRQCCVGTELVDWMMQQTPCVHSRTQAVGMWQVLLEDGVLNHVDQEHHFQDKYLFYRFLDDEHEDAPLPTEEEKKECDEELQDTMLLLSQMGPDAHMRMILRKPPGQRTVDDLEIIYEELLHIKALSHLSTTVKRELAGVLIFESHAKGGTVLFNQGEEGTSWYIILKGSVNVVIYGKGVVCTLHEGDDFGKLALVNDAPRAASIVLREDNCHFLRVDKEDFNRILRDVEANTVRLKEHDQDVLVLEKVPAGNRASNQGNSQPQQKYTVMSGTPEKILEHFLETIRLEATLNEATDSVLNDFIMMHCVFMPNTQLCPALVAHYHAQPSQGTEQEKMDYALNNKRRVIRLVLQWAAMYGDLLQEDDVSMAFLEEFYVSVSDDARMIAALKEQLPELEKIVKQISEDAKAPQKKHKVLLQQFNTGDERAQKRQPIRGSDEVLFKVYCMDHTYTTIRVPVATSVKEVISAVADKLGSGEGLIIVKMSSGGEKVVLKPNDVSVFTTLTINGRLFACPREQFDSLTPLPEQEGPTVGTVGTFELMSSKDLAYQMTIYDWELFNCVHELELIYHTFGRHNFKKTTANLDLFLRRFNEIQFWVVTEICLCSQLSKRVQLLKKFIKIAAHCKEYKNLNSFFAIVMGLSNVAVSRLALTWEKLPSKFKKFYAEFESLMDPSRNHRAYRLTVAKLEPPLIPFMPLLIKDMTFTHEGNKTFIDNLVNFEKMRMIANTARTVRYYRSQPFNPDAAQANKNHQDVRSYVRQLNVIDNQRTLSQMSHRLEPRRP
For assay [4] the target is unchanged. Kind of assay: Confirmatory qHTS for antagonist of cAMP-regulated guanine nucleotide exchange factor 4 (EPAC2) (AID 1645885). Also: nearly all actives have a fitted effect of over 25% in size. Also: potency is read from the fitted curve at half-maximal effect. As to activity change, negative = inhibition: % is scaled to controls: 0 for no effect and ±100 for the full control effect.
For assay [5], the target named is Rap guanine nucleotide exchange factor 3 (Homo sapiens) (UniProt O95398). Briefly: Counterscreen qHTS for antagonist of cAMP-regulated guanine nucleotide exchange factor 3 (EPAC1) (AID 1645888).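 Also: fluorescence loss as bound BODIPY-GDP is released from Rap1B; % of control where 0% means no effect.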 A digest of the protocol: (§1)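 Rap1B–BODIPY-GDP (250 nM) with 50 uM GDP; compounds pin-transferred to 9.74 nM–152 uM final (activator) or from 7.32 nM upwards (inhibitor). Fluorescence Ex/Em 480/540 nm read at 5 and 30 min, then after adding cAMP or buffer, at room temperature.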
Rap guanine nucleotide exchange factor 3 (Homo sapiens), sequence (O95398 whole entry, looked up): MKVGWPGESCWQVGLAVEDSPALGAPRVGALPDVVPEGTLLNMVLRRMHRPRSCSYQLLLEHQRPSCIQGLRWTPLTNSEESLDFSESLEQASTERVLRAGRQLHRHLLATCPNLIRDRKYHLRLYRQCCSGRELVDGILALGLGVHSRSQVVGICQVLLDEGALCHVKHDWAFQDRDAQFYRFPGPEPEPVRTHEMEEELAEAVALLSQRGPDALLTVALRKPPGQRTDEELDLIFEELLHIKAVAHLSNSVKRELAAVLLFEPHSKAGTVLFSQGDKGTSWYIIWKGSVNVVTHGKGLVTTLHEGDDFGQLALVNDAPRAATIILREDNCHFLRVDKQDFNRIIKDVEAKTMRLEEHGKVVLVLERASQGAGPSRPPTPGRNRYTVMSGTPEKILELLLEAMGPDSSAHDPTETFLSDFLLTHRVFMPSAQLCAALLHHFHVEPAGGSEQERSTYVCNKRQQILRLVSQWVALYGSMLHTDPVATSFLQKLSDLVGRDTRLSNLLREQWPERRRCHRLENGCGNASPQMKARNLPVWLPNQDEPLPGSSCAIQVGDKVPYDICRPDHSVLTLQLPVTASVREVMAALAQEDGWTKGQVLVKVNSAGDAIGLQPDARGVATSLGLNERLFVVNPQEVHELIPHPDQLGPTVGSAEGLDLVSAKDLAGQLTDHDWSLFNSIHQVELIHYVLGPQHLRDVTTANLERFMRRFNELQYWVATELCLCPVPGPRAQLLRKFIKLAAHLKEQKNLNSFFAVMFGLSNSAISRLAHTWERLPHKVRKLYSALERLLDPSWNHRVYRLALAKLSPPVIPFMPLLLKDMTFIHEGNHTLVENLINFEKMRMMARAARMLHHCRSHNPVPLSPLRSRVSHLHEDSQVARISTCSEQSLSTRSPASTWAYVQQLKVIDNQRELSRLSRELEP
(In general: A counterscreen serves to expose hits that act by an unwanted route or on another target.)

Assay [6] has the same target. Kind of assay: Counterscreen qHTS for agonist of cAMP-regulated guanine nucleotide exchange factor 3 (EPAC1) (AID 1645889). Also: % of control where 0% means no effect; nearly all actives have a fitted effect of over 40% in size. A digest of the protocol: as §1

The structures appear in SMILES notation. Records with an inconclusive call do not appear. A number with no mark means an inactive call. Active and inactive are the calls of the source. Calls follow the shape of the dose curve; as a rule, active = well fitted curve in the direction sought with a large enough effect; inconclusive = small, poorly fitted or top-dose-only effect, or another doubt; inactive = no such curve, though single readings can be large; an effect the other way counts as inactive or inconclusive.

For `CCCSc1nc(C)cc(C)c1S(=O)(=O)c1ccccc1C`, the Potency entry in assay [1], in assay [2], in assay [3], in assay [4], in assay [5] and in assay [6] was “inactive” in each case.
Regarding `O=C(CNC(=O)c1sc2ccccc2c1Cl)NCc1cccc(C(F)(F)F)c1`, the Potency entry in assay [1], in assay [2], in assay [3], in assay [4], in assay [5] and in assay [6] was “inactive” throughout.
In the case of `CCOC(=O)N1CCN(C(=O)C(C)(C)Oc2ccc(Cl)cc2)CC1`, the Potency entry in assay [1] and in assay [2] was “inactive” throughout. For the same compound, the activation in assay [3] was 3.62% [at 17.1 µM, percent relative to cAMP agonist control]; in assay [6], 21.9% [at 30.8 µM]. In addition, in assay [4], the Potency was 0.239 µM (active). Further, in assay [5], the activity change, negative = inhibition is 6.37% [at 30.8 µM].
Consider `O=C(C1CCN(S(=O)(=O)N2CCOCC2)CC1)N1CCN(c2ccccc2)CC1`, for which the Potency entry in assay [1], in assay [2], in assay [3], in assay [4], in assay [5] and in assay [6] was “inactive” throughout.
As for `COc1ccc(C2CC(c3cccs3)=NN2C(=O)c2ccco2)cc1OC` (stereo not drawn), the Potency entry in assay [1], in assay [2] and in assay [4] was “inactive” each time. Besides, the activation in assay [3] is 4.11% [at 17.1 µM, percent relative to cAMP agonist control]; in assay [6], 31.8% [at 30.8 µM]. Moreover, the activity change, negative = inhibition in assay [5] is -16.2% [at 30.8 µM].
As to `CC(OC(=O)/C(C#N)=C/c1ccc(N(C)C)cc1)C(=O)N(C)c1ccccc1` (stereo not drawn), the Potency result in assay [1] and in assay [4] was “inactive” throughout. In addition, the Potency in assay [2] is 50.1 µM (active). The activation is 3.03% [at 17.1 µM, percent relative to cAMP agonist control] in assay [3] and 20.3% [at 30.8 µM] in assay [6]. For the same compound, the activity change, negative = inhibition in assay [5] is -2.82% [at 30.8 µM].
Take `CCOC(=O)C1(c2ccccc2)SC(C(=O)OCC)(c2ccccc2)S1` (stereo not drawn): the Potency result in assay [1], in assay [2], in assay [3], in assay [5] and in assay [6] was “inactive” in each case. In addition, the Potency in assay [4] is 53.6 µM (active).
As for `Cc1cc(-c2ccc(F)cc2)n2ncc(-c3ccccc3)c2n1`, the Potency result in assay [1], in assay [2], in assay [3], in assay [4], in assay [5] and in assay [6] was “inactive” in each case.
Regarding `Cc1cc(Br)ccc1-n1[nH]c(C)c(C=Nc2cccc3nsnc23)c1=O`, the Potency result in assay [1], in assay [2], in assay [3], in assay [4], in assay [5] and in assay [6] was “inactive” throughout.
For `COC(=O)c1cc(NC(=O)CC2SCCNC2=O)cc(C(=O)OC)c1` (stereo not drawn), the Potency result in assay [1], in assay [2] and in assay [4] was “inactive” in each case. For the same compound, the activation in assay [3] is 4.81% [at 17.1 µM, percent relative to cAMP agonist control]; in assay [6], 0.776% [at 30.8 µM]. Besides, in assay [5], the activity change, negative = inhibition is 6.38% [at 30.8 µM].
`Cc1nnc(SCc2nnc(-c3ccc(Cl)cc3)o2)n1-c1ccccc1`: the Potency entry in assay [1], in assay [2], in assay [3], in assay [4], in assay [5] and in assay [6] was “inactive” in each case.
Turning to `Cc1cccc(C)c1OC(=O)c1ccccc1`, the Potency result in assay [1], in assay [2] and in assay [4] was “inactive” each time. Further, the activation was 9.32% [at 17.1 µM, percent relative to cAMP agonist control] in assay [3] and 6.89% [at 30.8 µM] in assay [6]. Also, the activity change, negative = inhibition in assay [5] was 6.4% [at 30.8 µM].
With `Cn1cc([C@]2(O)C(=O)Nc3c(F)cccc32)c2ccccc21`, the Potency result in assay [1], in assay [2], in assay [3], in assay [4], in assay [5] and in assay [6] was “inactive” each time.
Consider `O=S(=O)(O)c1cccc(N=Nc2c(O)ccc3ccccc23)c1`, for which the Potency in assay [1] was 37.9 µM (active); in assay [4], 23.9 µM (active). The Potency result in assay [2], in assay [3], in assay [5] and in assay [6] was “inactive” throughout.
As for `COc1cccc(CN(C)CC(=O)Nc2c(C)cccc2C(C)C)c1`, the Potency entry in assay [1], in assay [2] and in assay [4] was “inactive” each time. Besides, the activation in assay [3] is 9.26% [at 17.1 µM, percent relative to cAMP agonist control]; in assay [6], 14.6% [at 30.8 µM]. The activity change, negative = inhibition in assay [5] was -8.13% [at 30.8 µM].
Consider `Cn1c(C(O)c2ccc(Br)cc2)nc(Cl)c1Cl` (stereo not drawn), for which the Potency result in assay [1], in assay [2] and in assay [4] was “inactive” throughout. Further, the activation in assay [3] was -7.53% [at 17.1 µM, percent relative to cAMP agonist control]; in assay [6] it was 8.17% [at 30.8 µM]. In assay [5], the activity change, negative = inhibition is -0.272% [at 30.8 µM].
Take `CCN(c1ccccc1)S(=O)(=O)c1ccc(C(=O)Nc2ccncc2)cc1`: the Potency result in assay [1], in assay [2] and in assay [4] was “inactive” each time. The activation in assay [3] was -2.02% [at 17.1 µM, percent relative to cAMP agonist control]; in assay [6] it was 15% [at 30.8 µM]. Moreover, the activity change, negative = inhibition in assay [5] is -7.46% [at 30.8 µM].
With `COc1ccc(/C=N/Nc2nnc(C)n2N)cc1OC(C)=O`, the Potency entry in assay [1], in assay [2], in assay [3], in assay [4], in assay [5] and in assay [6] was “inactive” in each case.
